# IP6K1 inh: Primary qHTS assay for small molecule inhibitors of Inositol hexaphosphate kinase 1 (IP6K1) | IP6K1 kinase, ADP-Glo luminescence, 2 h; stronger effect = lower value | activity change, % (series mostly up to about 58 µM) | 140,000 tested, 0.81% active; in the data active = activity change below about -25%; note: % is set by controls: 0 for no effect and ±100 for the full control effect
#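 ADP-Glo luminescence measures ADP made by human IP6K1 during a 2 h RT reaction with ATP/IP6 (mix at 1.3 mM/130 uM); top library doses 57.5 and 19.1 uM final.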
# SNCA expr inhib: Primary qHTS assay for inhibitors of alpha-synuclein gene (SNCA) expression; HEK-293 SNCA-luciferase knock-in, luminescence, 24 h; Potency, µM (titrated, usually from 57.2 µM), without a hit: at the top dose activity change, negative = inhibition, most hits filed as inhibitors; 140,000 tested, 0.17% active;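 note: potency is the fitted concentration of half-maximal effect; plate controls were DMSO cells for no effect and cell-free wells for full effect; nearly all actives have a fitted effect of over 45% in size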
# SNCA viab count: GF-AFC viability counterscreen for inhibitors of alpha-synuclein gene (SNCA) expression; HEK-293-SNCA-luc viability, GF-AFC fluorescence, 24 h; Potency, µM (series often up to 57.1 µM), for inactives: top-dose activity change, negative = cytotoxicity, usual class: cytotoxic; 150,000 tested, 0.12% active;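 note: potency is the fitted concentration of half-maximal effect; 0% = DMSO-treated cells and -100% = medium-only wells without cells; nearly all actives have a fitted effect of over 30% in size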
#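 HEK-293-SNCA-luc cells (1500/well) plated 24 h, then exposed 24 h to a dilution series; GF-AFC added 30 min at 37C, fluorescence 405/540 nm; normalised to medium-only and DMSO wells, Hill fit.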
# KDM5B inhibitor: Primary screen for KDM5B Histone Demethylases FDH-coupled qHTS | Lysine-specific demethylase 5B (Homo sapiens), Q9UGL1 | KDM5B demethylase, FDH-coupled NADH fluorescence (FDH is formaldehyde dehydrogenase) | Potency, µM (highest dose often 57.7 µM), most hits filed as inhibitors | 220,000 tested, 2.6% active | AID 1347165, 2019; note: potency is the fitted concentration of half-maximal effect; 0% is about no effect; nearly all actives have a fitted effect of over 70% in size
#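 Measured: NADH fluorescence change, 30 min, RT. System: KDM5BΔAP 200 nM final, H3K4me3 peptide, α-KG, Fe(II), ascorbate, NAD⁺ plus FDH, pH 7.5 HEPES. Compounds: titrated, 10 min pre-incubation with enzyme.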
# IP6K1 inh cnf: Confirmatory qHTS assay for small molecule inhibitors of Inositol hexaphosphate kinase 1 (IP6K1); shares compounds with IP6K1 inh; Potency, µM (series often up to 49 µM), inactives show at the top dose activity change, negative = inhibition, hits mostly inhibitors; recombinant IP6K1 kinase, ADP-Glo luminescence, 2 h; 1,200 tested, 13% active; note: potency is the fitted concentration of half-maximal effect; % is set by controls: 0 for no effect and ±100 for the full control effect; nearly all actives have a fitted effect of over 65% in size
# * hit, by the source's call; i = inactive; ? = inconclusive; · = no result given; [ ] = another dose, or the depositor's remark. Sampled rows, rich in hits. Any-hit rate of the full collection: about 2.8%. Unless noted, calls come from the whole dose curve; as a rule, active = well fitted curve in the direction sought with a large enough effect; inconclusive = small, poorly fitted or top-dose-only effect, or another doubt; inactive = no such curve, though single readings can be large; an effect the other way counts as inactive or inconclusive.
SMILES,IP6K1 inh,SNCA expr inhib,SNCA viab count,KDM5B inhibitor,IP6K1 inh cnf
CC1CCN(C(=O)CC#N)CC1N(C)c1ncnc2[nH]ccc12 (configuration not stated),-8,·,7%,·,-3%
COc1ccc(N2CCN(CC(O)COc3ccccc3C(C)(C)C)CC2)cc1 (configuration not stated),-27*,?,5%,?,?
COc1cccc(CNC(=O)Nc2cccc(-c3ccc(N4CCOCC4)nn3)c2)c1,-39*,?,-3%,i,?
OC[C@@H]1O[C@H](CNCc2cccc(Cl)c2)[C@H](N2CCN(c3ccc(F)cc3)CC2)[C@@H]1O,5,-18%,-10%,?,·
CC1=NS(=O)(=O)N(Cc2ccccc2)C=C1C(=O)OCc1nc(Cc2ccc(C)cc2)no1,2,-21%,-1%,i,·
COc1cccc(-c2cn3cc(C(=O)NCC4CCCCC4)nc3s2)c1,14,-9%,6%,·,·
COCc1ccc2c(c1)c(OC(C)(C)C(=O)N1CC(O)C1)nn2Cc1ccccc1,-9,-17%[87.6 µM],-4%[87.6 µM],?,·
CCOc1cc(Br)c(C2C(C(=O)OC)=C(C)NC3=C2C(=O)c2ccccc23)cc1OCC (configuration not stated),-32*,-24%,-7%,?,-12%
Cc1ccc(C(=O)NCc2nnc3cc(-c4nc(C5CC5)no4)ccn23)cc1F,-3,?,?,?,·
O=C1CC(c2ccccc2)Sc2nc(-c3ccc(F)cc3)nn21 (configuration not stated),-27*,-2%,10%,i[11.5 µM],2%
COc1ccc(-c2nc(C(=O)Nc3cccc(C(C)=O)c3)nn2-c2ccc(Cl)cc2)cc1,9,-7%,11%,i,·
Cc1ccc([C@H]2Nc3ccc(S(=O)(=O)Nc4cccc(Cl)c4C)cc3[C@H]3C=CC[C@H]32)cc1,-27*,-10%,-19%,?,-5%
COc1ccc(-c2nc(CSCC(=O)N3CCN(c4cccc(C)c4C)CC3)c(C)o2)cc1OC,-26*,-15%,?,?,-8%
COc1ccc(C(=O)NCc2nnc3ccc(-c4ccc(C)c(C)c4)nn23)c(OC)c1,-13,-17%,-24%,?,·
CCN1CCN(CCNC(=O)CCC[C@@H]2[C@H]3CCCN4CCC[C@@H](CN2C(C)=O)[C@@H]34)CC1,0,-16%,9%,i,·
COc1ccc(CN2CCN(S(=O)(=O)c3ccccc3)CC2)c(OC)c1,-49*,-3%,-6%,?,-3%
Cc1ccc(C(=O)NC2CCN(C(=O)c3ccc(-c4ncccc4C#N)cc3)CC2)cc1,-1,-3%,-13%[12.5 µM],·,·
COc1cccc(N2C(=O)NC(=NC3CCCCC3)C23CCCN(CC2CCCCC2)C3)c1 (configuration not stated),-26*,?,?,?,?
CC(c1ccc(-c2cc(N)ncn2)cc1)N1CCCCC1 (configuration not stated),12,-15%,7%,?,-2%
COc1ccc(-c2ccc(C(=O)N3CCCCC3)cc2)nn1,-51*,·,·,·,?
C=CCSc1ccccc1NC(=O)c1cc(C)cc(C)c1,·,·,·,i,·
CCC(=O)N1Cc2ccccc2CC2(CCCN(Cc3ccc(O)cc3)C2)C1 (configuration not stated),1,20%,5%,i,·
O=C(CCn1nc(-c2ccccc2)c2ccccc2c1=O)Nc1cccc2ccccc12,·,·,·,i,·
Cc1ccc(Cl)cc1NC(=O)c1oc2c(c1C)-c1[nH]ncc1CC2,-40*,67%,2%,?,?
CCn1c(CC2C(=O)N(Cc3ccccc3)c3ccc(C)cc32)nc2ccccc2c1=O (configuration not stated),·,·,·,i,·
SMILES,IP6K1 inh,SNCA expr inhib,SNCA viab count,KDM5B inhibitor,IP6K1 inh cnf
CCc1nc2ccc(C(=O)NCc3ccc(N(C)C)cc3)cc2nc1CC,-26*,12%,-1%,i,-16%
Cn1ccnc1SCC(=O)NC1(C#N)CCCCCC1,·,·,·,i,·
CC1=C(C(=O)OC(C)C)C(c2cccc([N+](=O)[O-])c2)C(C(=O)OC2CN(C(c3ccccc3)c3ccccc3)C2)=C(N)N1 (configuration not stated),1,-41%[25.6 µM],-10%[23.9 µM],·,0%
COc1cccc(-c2ccc3c(N)c(C(=O)Nc4ccccc4C)sc3n2)c1,-26*,?,?,?,2%
Cc1nonc1CN(C)C(=O)CC(c1ccccc1)c1ccc2c(c1)OCO2 (configuration not stated),11,27%,0%,i,·
CC(C)C(=O)N1CC(=O)N(C2CCCCC2)CC(OCc2ccccc2)C1 (configuration not stated),7,-11%,5%,i,·
COc1ccc(Cl)cc1NC(=O)CN(C)S(=O)(=O)c1ccc(Br)s1,-26*,?,3%,i,29%
Nc1nc(N)c(S(=O)(=O)c2ccccc2)c(Nc2ccc(Br)cc2)n1,-36*,-2%,1%,i,?
Cc1ccc(NC(=O)CSCc2cnn(-c3ccccc3)c2-n2cccc2)c(C)c1,-28*,-28%,-4%,i,2%
Cc1ccc2nc(-c3ccco3)c(Nc3ccc4c(c3)OCCO4)n2c1,-28*,60%,-12%,i,16%
CC(C)(C)c1ccc(-c2cc(C[C@H]3CNCC[C@H]3CC(=O)N3CCN(c4ccccn4)CC3)no2)cc1,7,-4%,?,i,·
CCN1CC(C(=O)N2CCCC(c3ccccc3)(c3ccccc3)C2)CC1=O (configuration not stated),-34*,-3%,-6%,i,-12%
COc1ccc(Cn2c(C3CCN(C(=O)Cc4ccc(C)cc4)CC3)n[nH]c2=O)cc1,17,1%,-4%,i,·
CC(C)c1ccc(OCc2cc(=O)n3c(-c4ccccc4)csc3n2)cc1,-31*,32%,-14%,?,-7%
CCOc1ccc(N2CC(c3nc(-c4ccccn4)no3)CC2=O)cc1 (configuration not stated),·,·,·,i,·
CCN1/C(=C/C=C/c2sc3ccccc3[n+]2CC)Sc2ccccc21,-36*,-76%[17 µM],0%[12.5 µM],·,?
